Luciferase inh: Firefly luciferase inhibition profiling of diverse chemical library using quantitative high-throughput screening | Potency, µM (top dose mostly 115 µM), usual class: inhibitors | purified P. pyralis luciferase, luminescence, biochemical | AID 1347043, 2019 | hit rate 2.5% among 76,000; also: nearly all actives have a fitted effect of over 65% in size
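Biochemical qHTS: compound (6-point titration) added to 10uM D-luciferin plus 10uM ATP in Tris acetate pH 7.5 buffer with Mg, Tween-20 and BSA, then purified enzyme at 10nM; light output imaged.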
NIH3T3 tox: Cytotoxic Profiling in NIH 3T3 Cell Line of Diverse Libraries Using Quantitative High-Throughput Screening. NIH 3T3 viability, CellTiter-Glo ATP luminescence, 48-72 h. AID 1345082, 2018. Potency, µM (series often up to 96.7 µM), inactives show at the top dose activity change, negative = cytotoxicity, hits mostly inhibitors. hit rate 4.3% among 94,000; also: nearly all actives have a fitted effect of over 55% in size
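ATP-dependent luminescence (CellTiter-Glo) served as the viability signal for NIH 3T3 cells treated with compound for 48 or 72 hr at 37 °C.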
HEK cytotox: Cytotoxic Profiling in HEK 293 Cell Line of Diverse Libraries Using Quantitative High-Throughput Screening | HEK 293 viability, ATP luminescence (CellTiter-Glo), 48-72 h | Potency, µM (series often up to 115 µM), for inactives: at the top dose activity change, negative = cytotoxicity, most hits filed as inhibitors | hit rate 6.6% among 94,000 | AID 1345083, 2018; also: nearly all actives have a fitted effect of over 60% in size
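qHTS cytotoxicity; HEK 293, 250 cells/well; compound pinned; 48 or 72 hr, 37 degree Celsius, 5% CO2, 95% humidity; CellTiter-Glo, 10 min RT; luminescence (ATP).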
NPR1 antag: Natriuretic polypeptide receptor (hNpr1) antagonism - Primary qHTS | Atrial natriuretic peptide receptor 1 (Homo sapiens), P16066 | HEK293 hNpr1 GloSensor cGMP, ANP-stimulated luminescence | Potency, µM (titrated, usually from 46.3 µM), for inactives: at the top dose activity change, negative = inhibition, usual class: inhibitors | hit rate 1.6% among 76,000 | AID 1347048, 2019; calls by dose curve; also: nearly all actives have a fitted effect of over 60% in size
Target sequence (P16066 whole entry, looked up): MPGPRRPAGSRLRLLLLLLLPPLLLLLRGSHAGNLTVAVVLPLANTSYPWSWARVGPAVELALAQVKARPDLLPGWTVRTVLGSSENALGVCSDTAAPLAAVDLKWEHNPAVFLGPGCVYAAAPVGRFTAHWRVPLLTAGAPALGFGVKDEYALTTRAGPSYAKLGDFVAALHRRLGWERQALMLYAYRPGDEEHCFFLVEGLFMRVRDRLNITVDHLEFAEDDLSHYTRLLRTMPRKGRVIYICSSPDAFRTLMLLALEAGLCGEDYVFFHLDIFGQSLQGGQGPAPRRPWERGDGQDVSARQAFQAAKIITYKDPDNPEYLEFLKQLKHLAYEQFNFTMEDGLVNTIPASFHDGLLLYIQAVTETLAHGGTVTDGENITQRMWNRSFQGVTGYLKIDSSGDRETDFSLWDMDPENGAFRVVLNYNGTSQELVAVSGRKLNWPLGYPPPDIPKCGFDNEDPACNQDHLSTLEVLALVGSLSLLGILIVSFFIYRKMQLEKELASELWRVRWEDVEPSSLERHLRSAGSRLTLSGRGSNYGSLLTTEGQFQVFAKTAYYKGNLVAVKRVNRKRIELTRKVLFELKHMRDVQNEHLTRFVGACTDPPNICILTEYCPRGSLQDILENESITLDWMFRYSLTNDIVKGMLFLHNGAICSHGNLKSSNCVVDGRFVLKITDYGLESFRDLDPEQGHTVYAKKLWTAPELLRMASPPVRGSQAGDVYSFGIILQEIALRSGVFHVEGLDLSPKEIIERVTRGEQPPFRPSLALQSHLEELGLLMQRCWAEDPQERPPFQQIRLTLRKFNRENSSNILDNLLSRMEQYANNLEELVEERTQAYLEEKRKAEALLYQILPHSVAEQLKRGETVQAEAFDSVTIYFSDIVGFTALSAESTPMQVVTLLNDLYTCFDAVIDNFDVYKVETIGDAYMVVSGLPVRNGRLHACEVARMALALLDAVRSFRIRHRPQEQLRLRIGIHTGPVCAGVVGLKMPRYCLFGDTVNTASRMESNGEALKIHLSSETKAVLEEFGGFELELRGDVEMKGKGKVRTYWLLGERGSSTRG
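Compound pre-incubated 30 min at room temperature on GloSensor-loaded HEK293 cells stably carrying hNpr1 and the pGS-40F cGMP biosensor. Stimulation uses hNppA at 0.1 nM final; luminescence is taken at baseline and 20 min post-agonist.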
* = called active by the depositor; i = inactive; ? = inconclusive; . = no result given; [ ] = remark or other dose. The list is not random: actives were taken first. Their share in the collection is about 11%. Unless noted, calls follow the shape of the dose curve; as a rule, active = well fitted curve in the direction sought with a large enough effect; inconclusive = small, poorly fitted or top-dose-only effect, or another doubt; inactive = no such curve, though single readings can be large; an effect the other way counts as inactive or inconclusive. % is scaled to controls: 0 for no effect and ±100 for the full control effect; potency is read from the fitted curve at half-maximal effect.

SMILES	Luciferase inh	NIH3T3 tox	HEK cytotox	NPR1 antag
Cc1cccc2nc(C(=O)N3CCC4(CC3)CC(c3ccccc3)CN(C)C4)cn12 (centres undefined)	i	-1.9%	?	3.1%
CCOc1ccc(C(=O)NC2CCCN(c3cc(-c4ccc(F)cc4)[nH]n3)C2)cc1OCC (centres undefined)	i	31.6µM*	28.2µM*	-0.1%
CCOC(=O)C1CCN(C(=O)Cc2ccc(N(Cc3cccc(F)c3)C(=O)c3ccco3)cc2)CC1	i	?	?	?
COc1ncccc1-c1nc(-c2c(C)noc2C)cc2c1cc(C)n2CCN(C)C	i	10µM*	?	2.9%[70.6 µM]
Cc1cc(-c2nccc3c(=O)cc(N(C)c4ccccc4)oc23)ccn1	i	10µM*	?	-1.4%[70.6 µM]
O=c1c2nc(-c3ccsc3)ccc2ncn1-c1ccc(F)cc1F	i	44.7µM*	100µM*	-0.9%[70.6 µM]
COc1ccc(C2(C(=O)NCc3ccccc3F)CCOCC2)cc1	.	-8.9%	-3.4%	.
Cc1ccc(C(=O)N2CCc3sc(C(=O)NCCN4CCCCCC4)cc3C2)cc1	i	?	?	8.4%
Cn1c(CNC(=O)C2Cn3cccc3C(=O)N2Cc2ccccc2)nc2ccccc21 (centres undefined)	i	31.6µM*	?	-11.0%
COc1ccc(CN2CCn3c(nn(-c4ccc(OC)cc4)c3=O)C2)cc1	.	-15.3%	-5.0%	.
Cc1ccc([S+](=O)([O-])N2CCCC2C(=O)N2CCC(c3nc4ccncc4[nH]3)C2)cc1 (centres undefined)	.	0.3%	4.4%	.
O=C(NCCCc1ccccc1)C1CCCN1Cc1ccc(-c2cncnc2)cc1 (centres undefined)	.	-39.3%	?	.
CCN1C(=O)CCc2cc(NC(=O)c3ccc(OC)cc3C)ccc21	25.1µM*	?	70.8µM*	-1.9%
Cc1ccc([S+](=O)([O-])N2CCCC(C(=O)N3CCC(c4nc5ncccc5[nH]4)C3)C2)cc1 (centres undefined)	.	-28.1%	?	.
CN1[C@@H](c2ccc(Cl)cc2)[C@@H](C(=O)NCCc2cnc[nH]2)C[C@@]1(C)C(=O)O	i	i	1.2%	2.3%
COc1ccc(NC(=O)N2CCCC2c2nncn2C2CCCC2)c(OC)c1 (centres undefined)	i	?	3.3%	0.6%
CC1(CNc2ccccc2)COc2ccc(C(=O)NCc3ccc(F)cc3)cc2N1 (centres undefined)	i	44.7µM*	70.8µM*	-19.1%[70.6 µM]
O=C(Nc1ccccc1)N1CCC(Oc2ccccc2-c2nc(-c3ccccc3)no2)C1 (centres undefined)	?	31.6µM*	25.1µM*	0.1%
COCCn1c(=O)c(C(=O)NCc2cccc(OC)c2)nc2cccnc21	.	-19.5%	-15.0%	.
CCCS(=O)(=O)N1CCC([C@H]2[C@@H](OC)C(=O)N2C(C)C)CC1	.	-0.1%	0.2%	.
Cc1cccc(C(=O)N2CCC(Cc3nncn3CC3CC3)CC2)c1	i	-25.2%	-7.6%	-6.3%
CCOc1ccccc1CN1CCC2(CCN(C(=O)c3ccccc3F)CC2)Oc2ccccc21	i	?	?	-0.2%
CCc1cccc2c(C(CC(=O)N3CCCC3)c3cccc([N+](=O)[O-])c3)c[nH]c12 (centres undefined)	i	28.2µM*	?	-12.7%
O=C(Cc1ccc(Cl)cc1)NC1CCN(CCn2nc3n(c2=O)CCCC3)C1 (centres undefined)	.	i	i	.
CC1(c2cccnc2)N(Cc2ccccc2)C(=O)OC12CCN(C(=O)COc1ccccc1)CC2 (centres undefined)	i	31.6µM*	-9.0%	0.6%
CCCn1cc2c3c(cccc31)CN(C(=O)COc1ccc(F)cc1)CC2	i	?	44.7µM*	-22.1%
O=C(C1CCC1)N1CCC(N2CC(OCC3CC3)C23CCOCC3)CC1 (centres undefined)	i	-5.6%	1.0%	0.5%
CCc1noc(-c2cn(C3CCCN(C(=O)c4ccccc4)C3)nn2)n1 (centres undefined)	i	-16.3%	8.6%	4.9%
COCCOc1ccc2c(n1)CCN(C(=O)c1ccc(C(C)C)cc1)C2	15.8µM*	?	?	-7.3%
CN1CCC(Oc2nccnc2N2CCc3ccccc3C2)C1 (centres undefined)	i	?	?	-13.1%

Source: PubChem BioAssay (National Center for Advancing Translational Sciences (NCATS))
